# Source: PubChem BioAssay (NCI)
# This is part of a sample that, as a whole, favours compounds with a hit. Of some 83,000 tested, about 20% had one in any assay.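 Values shown are percent growth following 48 h exposure of cells in 96-well plates to a single concentration of compound; below 10 was considered active.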 Unmarked numbers belong to inactive results. Active and inactive are the calls of the source.
# Test system: PC-3 prostate
# Assay: NCI-60 one-dose screen, 48 h (100 = growth as untreated, 0 = no growth, -100 = all killed)
# Conditions: 10 µM unless noted
# Method: Growth inhibition of the PC-3 human tumor cell line is measured as a screen for anti-cancer activity. Cells are grown in 96 well plates and exposed to the test compound for 48 hours. Compounds are tested at a single concentration, which is 10^-5 M for most compounds. The reported endpoint is percent growth (GI% or GIPRCNT), where numbers from 0 - 100% represent growth inhibition, and numbers from -100% - 0 represent cell death. For example, a value of 40 represents 60% growth inhibition. A value of 0 means no net growth occurred over the course of the experiment. A value of -40 indicates 40% of cells at the beginning of the experiment died by the end of the experiment. A value of -100 means all cells are dead at the end of the experiment.
# NCI-60 Human Tumor Cell Lines Screen was performed using the standard one-dose NCI protocol, which is described in more detail at https://dtp.cancer.gov/discovery_development/nci-60/default.htm.
# Compounds with GIPRCNT values below 10 were considered active. Activity score was based on GIPRCNT using the following formula: […]
# Score is 0 for GIPRCNT values of 100 or above, 50 for GIPRCNT values of 0, and 100 for GIPRCNT values of -100.
row,Compound,growth
1,CCCCC(CC)COC(=O)C[N+](C)(C)CCOC(c1ccccc1)c1ccccc1 (stereo not given),19.5%
2,CCN(CCO)CCC(=O)c1ccc([N+](=O)[O-])cc1,103%
3,C=CCCCCOc1ccccc1-c1cnc(OCCCCC=C)n1C,73.5%
4,COc1ccc(/C=C/C(=C/c2c(O)[nH]c3cc(Br)ccc23)N=O)cc1,104%
5,COc1ccc(CC(C#N)c2ccc(Cl)cc2)cc1 (stereo not given),85.9%
6,O=C(O)c1cn(C2CC2)c2cc(N3CCN(Cc4c(O)ccc5ccccc45)CC3)c(F)cc2c1=O,36.1%
7,COc1ccc(-c2cc(-c3ccccc3)nc(NCCNc3ccnc4cc(Cl)ccc34)n2)cc1,-81.8% (active)
8,c1nc(N2CCOCC2)c2[nH]ccc2n1,107%
9,COc1ccc(C(=O)CSc2nnc(-c3cc(-c4ccccc4)nc4ccccc34)o2)cc1,105%
10,CC1(C(=O)O)CCC(N)(C(=O)O)C1(C)C (stereo not given),88.8%
11,O=c1[nH]c(CN2CCN(c3cccc(Cl)c3)CC2)nc2cc(Cl)ccc12,90.6%
12,O=C1COCCN1c1ccc(NCc2cn(Cc3ccccc3)c3ccccc23)cc1,89%
13,COc1ccc(/C=C(/C(=O)c2ccc(Cl)cc2)C(=O)C(F)(F)F)cc1,102%
14,O=C(CSc1nc2ccc([N+](=O)[O-])cc2[nH]1)Nc1cccc(Cl)c1,11.7%
15,N=C(N)c1ccc(-c2ccc(-c3ccc(-c4cccs4)s3)s2)cc1F,92.6%
16,CC(C)c1ccc(C(=O)Nc2nc3ccc(O)cc3s2)cc1,42.4%
17,c1ccc(-c2n[nH]c(-c3ccccn3)n2)nc1,94.4%
18,CCOc1ccc(S(=O)(=O)Nc2ccc3c(c2)N(S(=O)(=O)CC)CCC3)cc1,73.1%
19,C[C@@H]1C[C@H]2C(=O)O[C@@H](C)[C@H](NC(=O)[C@H](Cc3cc(F)cc(F)c3)NC(=O)Nc3ccc(Cl)cc3F)C(=O)N3C[C@H](O)C[C@H]3C(=O)N3CCN(C)C[C@H]3C(=O)N[C@@H](C)C(=O)N2C1,18.1%
20,C1=C[C@H]2O[C@@H]1c1ccc3[nH]ccc3c12,98%

row,Compound,growth
1,COc1ccc2nc3cc(Cl)ccc3c(Nc3ccc(O)c(CN4CCCC4)c3)c2c1,24.2%
2,CCN(CC)CCCNCc1cc(-c2ccccc2)nc2ccccc12,75%
3,Cc1ccc(-c2cn(C/C=C3\C=CN(S(=O)(=O)c4ccccc4)CC3)nn2)cc1,97.1%
4,O=C1C(Cl)=C(Nc2ccc3cn[nH]c3c2)C(=O)c2ccccc21,-42% (active)
5,Fc1cc2[nH]ncc2c2c3c(c(-c4cn[nH]c4)nc12)CCCC3,7.08% (active)
6,N#Cc1ccc(-c2ccc(COc3ccc(CC4SC(=O)NC4=O)cc3)cc2)cc1 (stereo not given),54.4%
7,C=C(C)[C@@H]1CC[C@]2(C(=O)N3CCN(C)CC3)CC[C@]3(C)[C@H](CC[C@@H]4[C@@]5(C)C/C(=C/c6ccncc6)[C@H](O)C(C)(C)[C@@H]5CC[C@]43C)[C@@H]12,-20.2% [100 µM] (active)
8,Cc1ccc(Oc2c(/C=N/NC(=O)Cn3c(=O)sc4ccccc43)c(C)nn2-c2ccccc2)cc1,35.8%
9,O=C1/C(=C/c2cccc(OCc3ccccc3)c2)Oc2cc(OCCN3CCCCC3)ccc21,47.1%
10,COc1cc(C)cc2oc3oc(=O)c(-c4nc5ccccc5s4)cc3c(=O)c12,94.1%
11,CCOC(=O)COc1ccc2c(c1)O/C(=C\c1ccc(O)cc1)C2=O,112%
12,Cc1nn(-c2ccccc2)c(N2CCOCC2)c1-c1nc2ccc([N+](=O)[O-])cc2[nH]1,112%
13,O=C(C[n+]1ccn(CC(OCc2ccc(Cl)cc2Cl)c2ccc(Cl)cc2Cl)c1)c1ccc(F)cc1 (stereo not given),-88.5% (active)
14,Cc1ccc(-c2cc(-c3ccc(C)cc3)nc(NCCNc3ccnc4cc(Cl)ccc34)n2)cc1,-22.8% (active)
15,O=C(CCN1CCCCC1)c1ccc(Cl)cc1,91.6%
16,Cc1ccccc1OC(=O)c1cccc(Cl)c1,92.2%
17,CSc1cccc([N+](=O)[O-])c1,96.9%
18,CCOC(=O)c1cc(C(=O)c2ccc(OC)c(OC)c2)n2ccc(-c3ccccn3)cc12,87%
19,C[C@H]1[C@H](C)CC[C@]2(C(=O)O)CC[C@]3(C)C(=CC[C@@H]4[C@@]5(C)C/C(=C/c6cccnc6)[C@H](O)C(C)(C)[C@@H]5CC[C@]43C)[C@H]12,17.4% [100 µM]
20,COc1ccc(N(c2nc(-c3ccc([N+](=O)[O-])cc3)cs2)C(C)C)cc1,84%
